HIV Env fusion – inhibitors of HIV Env-mediated cell fusion | HeLa-JRFL Env/CEM21 cell fusion, luciferase | inhibition, % at 12.3 µM | actives 1.1% (n = 360,000) | AID 651610;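 active means mean replicate inhibition score of at least 50 and every replicate individually at or above 50; inconclusive means only one of the two criteria met; inactive means mean below 50 and not all replicates reaching 50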;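 further: 0% = plate neutral controls and 100% = maraviroc near 300 nM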
MITF act – increases MITF-driven TRPM1 promoter luciferase signal; SK-MEL-5 TRPM1-promoter luciferase, 24 h; % of positive control, neutral wells = 0; activation, % at 12.5 µM; actives 0.75% (n = 300,000); AID 588334;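 active means mean activation of at least 80% with every replicate also reaching 80%; inconclusive means mean reaches 80% but some replicate falls short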;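 further: 0% = neutral control wells and 100% = parthenolide positive control wells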
miR-122 sensor – inhibitors of miR-122 in Huh7 cells. Huh7 miR-122 Renilla luciferase sensor, 48 h; neutral wells = 0, positive control = 100. activation (reporter increase), % at 12.5 µM. actives 0.3% (n = 340,000). AID 602342;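 active means mean replicate activation score at least 90 and every replicate individually at or above 90; inconclusive means only one of the two criteria met; inactive means neither criterion met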;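 further: higher luciferase means less miR-122 activity so hits act as miR-122 inhibitors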
Wnt bcat act – activates Wnt/beta-catenin signaling in a reporter cell assay; activator, plate reader; activation, % at 9.35 µM; actives 1.2% (n = 300,000); in the data active means activation above about 30%, passing the limit was not always enough; inconclusive means no clear call, values can overlap the other calls;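 further: 0% = neutral control wells and 100% = positive control wells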
esBAF inh – inhibitors of esBAF chromatin remodeling in mouse ES cells; Bmi1-luciferase knock-in reporter, 24 h; 100% = twice the neutral-well signal; actives 2% (n = 350,000); reporter increase, % at 12.5 µM; in the data active means activation above about 40%; inconclusive means no clear call, values can overlap the other calls;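 further: 0% = median of the plate's neutral control wells and 100% = double that signal; a rise in the Bmi1 reporter signal indicates esBAF inhibition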
The depositor's hits bear a star; ? = inconclusive; . = no result given; [ ] = remark or other dose. Hits are enriched below; roughly 3.4% of the tested compounds scored in any of these assays.

SMILES | HIV Env fusion | MITF act | miR-122 sensor | Wnt bcat act | esBAF inh
COc1ccc(NC(=O)Nc2cccc3c2O[C@@H](CN(C)C(=O)Nc2c(C)noc2C)[C@H](C)CN([C@@H](C)CO)C3=O)cc1 | -1[16.7 µM] | . | 1[16.7 µM] | . | 0
CC(C)NC[C@@H]1[C@@H](c2ccc(C3=CCCCC3)cc2)[C@H](CO)N1C(=O)NC(C)C | . | . | -12[16.7 µM] | . | -4
O=C(C[C@H]1CC[C@H](NC(=O)c2ccc3c(c2)OCO3)[C@H](CO)O1)NCc1ccc(Cl)cc1 | 13[16.7 µM] | . | . | . | 14
Nn1c(COc2cccc(Cl)c2)nc2ccccc2c1=O | -4 | 52 | 12 | . | 44*
O=C(/C=C/c1ccccc1)Nc1ccc(N2CCCCC2)cc1 | . | 33 | -17 | 0 | 62*
O=C(NC(=S)Nc1ccccc1)C1CCCCC1 | -16 | 50 | 7 | 6 | 41*
CC(C)CC#Cc1ccc2c(c1)O[C@@H](CN(C)S(=O)(=O)c1cccc(F)c1)[C@H](C)CN([C@@H](C)CO)S2(=O)=O | 52[16.7 µM] | . | -10[16.7 µM] | . | -3
CC=Cc1ccc2n(c1=O)C[C@H]1[C@H](CO)[C@@H](C(=O)NCC)N(C(=O)C3CCOCC3)[C@@H]21 (mixture of isomers) | . | . | -3[16.7 µM] | . | -2
COc1ccc(C)cc1NC(=O)c1ccc2c(c1)OCO2 | -23 | 0 | 13 | . | 11
CN(C)C(=O)c1cccc(-c2ccc([C@@H]3[C@@H](C#N)N(C(=O)C4CCCC4)[C@H]3CO)cc2)c1 | -23[16.7 µM] | . | . | . | .
COc1cccc(NC(=O)Cn2c(=O)oc3cc(S(=O)(=O)N4CCCC4)ccc32)c1 | 8 | 1 | -6 | 37* | .
COc1ccc(/C=C2\SC(=S)N(CCCC(=O)NNC(=O)c3ccccc3O)C2=O)cc1 | 59* | -92 | -4 | -3 | -83
CC(C)(C)c1ccc(-c2nnc(N)o2)cc1 | -118 | 32 | . | 42* | 58*
C[C@@H]1CN([C@H](C)CO)C(=O)Cc2cc(N(C)C)ccc2O[C@@H]1CN(C)S(=O)(=O)c1ccccc1 | -4[16.7 µM] | . | 0[16.7 µM] | . | -1
O=C(c1ccccn1)N1C[C@@H]2[C@H](c3ccccc31)[C@@H](CO)N2C(=O)Nc1ccccc1F | . | . | -29[16.7 µM] | . | -3
C[C@@H]1CN([C@H](C)CO)C(=O)Cc2cc(NC(=O)Nc3cccc4ccccc34)ccc2O[C@@H]1CN(C)C(=O)Nc1cccc2ccccc12 | 4[16.7 µM] | . | 99*[16.7 µM] | . | 9
c1ccc(Cc2cnc(N3CCN(Cc4csc5ccccc45)CC3)nc2)cc1 | 77* | . | . | -1 | .
C[C@H]1CN([C@@H](C)CO)C(=O)c2cc(NS(=O)(=O)c3cn(C)cn3)ccc2O[C@H]1CN(C)Cc1ccccc1 | -1[16.7 µM] | . | -2[16.7 µM] | . | 2
C/C(=N\OC(=O)NC(C)C)c1sc(-c2ccc(Cl)cc2)nc1C | . | 62 | -1 | -5 | 38
C[C@H]1CCCCO[C@H](CN(C)Cc2ccccc2)[C@@H](C)CN([C@@H](C)CO)C(=O)c2cc(NC(=O)c3ccncc3)ccc2O1 | 24[16.7 µM] | . | 19[16.7 µM] | . | -8
COc1cccc(C(=O)Nc2nnc(Cc3ccc(OC)c(OC)c3)s2)c1 | -4 | . | . | -1 | .
C[C@H]1CCCCO[C@H](CN(C)S(=O)(=O)c2cn(C)cn2)[C@@H](C)CN([C@@H](C)CO)C(=O)c2cc(NS(=O)(=O)c3cn(C)cn3)ccc2O1 | -3[16.7 µM] | . | 6[16.7 µM] | . | -4
O=C(CCCCl)Nc1nc(-c2ccc3c(c2)OCCO3)cs1 | -44 | 88* | -11 | 16 | 39
C[C@@H]1CN([C@H](C)CO)S(=O)(=O)c2ccc(-c3cccc(F)c3)cc2O[C@@H]1CN(C)S(=O)(=O)c1ccc(F)cc1 | 56*[16.7 µM] | . | 9[16.7 µM] | . | 13
CNC[C@@H]1Oc2c(NC(=O)NC(C)C)cccc2C(=O)N([C@@H](C)CO)C[C@@H]1C | -7[16.7 µM] | . | -2[16.7 µM] | . | -2
SMILES | HIV Env fusion | MITF act | miR-122 sensor | Wnt bcat act | esBAF inh
C[C@@H]1CN([C@@H](C)CO)C(=O)Cc2cc(NC(=O)Nc3ccc(C(F)(F)F)cc3)ccc2O[C@@H]1CN(C)S(=O)(=O)c1ccc(F)cc1 | -59[16.7 µM] | . | -2[16.7 µM] | . | 0
COc1cc(Br)cc(/C=C/c2ccc3cccc(O)c3n2)c1OC | -2 | -22 | . | 1 | 9
Cc1nn(-c2nc3ccccc3s2)c(N)c1-c1ccc(Cl)cc1 | -41 | 79 | -3 | 41* | .
C[C@H](CO)N1C[C@H](C)[C@@H](CN(C)S(=O)(=O)c2ccc(F)cc2)OCCCC[C@H](C)Oc2ccc(NS(=O)(=O)c3ccc(F)cc3)cc2C1=O | -19[16.7 µM] | . | -1[16.7 µM] | . | 1
O=C(CNC(=O)c1cccs1)Nc1cccc(S(=O)(=O)N2CCOCC2)c1 | 61* | -12 | 1 | 3 | -4
O=C(NCC(=O)N1CCC(Cc2ccccc2)CC1)c1ccccc1F | -21 | . | -4 | 45* | 53*
CCCc1cc(C(=O)Nc2cccc(C(C)=O)c2)no1 | . | 52 | 1 | 40* | 51*
O=C(Nc1nc2c(Cl)ccc(Cl)c2s1)c1ccco1 | -6 | . | 8 | 11 | 11
CC(C)NC(=O)N[C@@H]1CC[C@@H](CC(=O)NCCN2CCCC2)O[C@@H]1CO | -11[16.7 µM] | . | . | . | 4
Nc1nc2nn(-c3ccccc3)nc2c(=O)[nH]1 | -13 | 49 | 1 | 16 | -22
O=C(c1ccccc1)N1CC[C@@H]2[C@@H](CO)Nc3ccc(-c4ccccc4F)cc3[C@@H]21 | . | . | 77[16.7 µM] | . | 1
Cc1ccc(C)c(NS(=O)(=O)c2ccc(-c3cnc(C4CC4)o3)cc2)c1 | 21 | -51 | . | -10 | -18
Cc1noc(C)c1NC(=O)N(C)C[C@@H]1Oc2ccc(NS(=O)(=O)c3cn(C)cn3)cc2CC(=O)N([C@@H](C)CO)C[C@@H]1C | -15[16.7 µM] | . | 6[16.7 µM] | . | -5
COc1ccc(/C(N)=N/OC(=O)CSc2ccccc2)cc1OC | -234 | 55 | -5 | 45* | ?
CC(C)C[C@@H](COCc1cccc(Cl)c1)N1CCN(C(=O)c2cccc(C(F)(F)F)c2)CCC1=O | 58* | . | . | -2 | .
O=C(O)COc1ccc(C(=O)Cc2ccc3c(c2)OCCCO3)c(O)c1 | . | 9 | -6 | 0 | -9
N#C/C(=C\c1c(N(Cc2ccccc2)Cc2ccccc2)nc2ccccn2c1=O)C(N)=O | 58* | 6 | . | -4 | .
Cc1ccc(S(=O)(=O)Nc2ccc(C(=O)Nc3cc(C)on3)cc2)cc1 | -7 | 12 | 115* | . | -6
N/C(=N\OC(=O)c1ccc2c(c1)OCO2)c1ccc(Cl)cc1 | . | 106* | -2 | -2 | 28
Cc1cccc(-c2nn(-c3ccccc3)cc2C(=O)Nc2cccc(S(=O)(=O)NC3=NCCC3)c2)c1 | 2 | 5 | 152* | 0 | .
Cc1cc(NC(=O)CCNS(=O)(=O)c2cc(Br)cnc2N)ccc1Br | 59* | -12 | 15 | -3 | -8
Cc1ccc(N2CCN(C(=O)c3cc(COc4c(C)cccc4C)on3)CC2)c(C)c1 | . | 5 | 2 | 1 | 0
CCOc1ccc(/C=N/NS(=O)(=O)c2ccc(C)cc2)cc1OC | 5 | 9 | 9 | 1 | -2
CCCCn1c(SC(C)C(=O)c2ccc(OC)cc2)nc2cc(S(N)(=O)=O)ccc21 (centres undefined) | . | 3 | 10 | . | -5
N#CCC(=O)N/N=C\c1ccccc1OC/C=C/c1ccccc1 | -75 | 22 | . | 12 | 64*
